Experimental data as given in PubChem BioAssay (NCI).
About 79,000 compounds went through this panel and 15% of them were active in at least one assay; those are over-represented in the sample as a whole. Calls of active or inactive are those of the source. Rule as the data show it: active = growth inhibition above about 70%; inactive = the rest. *1 amine or outer side, *2 acyl side, *3 side chain or, on linkers, in order; H or OH if unused. Where a SMILES comes first, the peptide text is derived from it. [ ]: non-standard residue; d: D form. X12 = NC(N)=NCC(O)CC(N[*:1])C(=O)[*:2]; Orn = NCCC[CH](N)C(=O)O

How the values were obtained:
[1] = NCI Yeast Anticancer Drug Screen. Data for the rad50 strain (AID 155);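 also: 0% = growth of vehicle-only cultures of the same strain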; settings: S. cerevisiae rad50 strain growth inhibition; at 50.0 µM; active compounds read high
How it was run: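 DNA repair mutant yeast, compound exposure, growth read-out; inhibition is taken relative to vehicle.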

[2] = NCI Yeast Anticancer Drug Screen. Data for the mec2-1 strain (AID 157); settings: S. cerevisiae mec2-1 strain, at 50.0 µM, active compounds read high
How it was run: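 Cells of the genetically defined mec2-1 yeast strain are incubated with test compound. Inhibition of growth is calculated against vehicle-treated controls.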

[3] = NCI Yeast Anticancer Drug Screen. Data for the sgs1 mgt1 strain (AID 161);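 also: 0% = growth of cultures given vehicle only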; settings: S. cerevisiae sgs1 mgt1 strain, at 50.0 µM, active compounds read high
How it was run: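 Mutant yeast exposed to compound; growth scored against vehicle-only wells.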

[4] = NCI Yeast Anticancer Drug Screen. Data for the cln2 rad14 strain (AID 165);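 also: 0% = growth equal to vehicle treated cultures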; settings: S. cerevisiae cln2 rad14 strain, at 50.0 µM, active compounds read high
How it was run: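 The screen exposed genetically defined yeast (cln2 rad14) to test compounds and scored growth inhibition relative to vehicle-treated controls.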

[5] = NCI Yeast Anticancer Drug Screen. Data for the bub3 strain (AID 167); settings: S. cerevisiae bub3 mutant strain, at 50.0 µM, active compounds read high
How it was run: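 In this screen, a yeast mutant lacking normal mitotic checkpoint function is challenged with compound. Relative growth versus vehicle gives the inhibition value.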

[6] = NCI Yeast Anticancer Drug Screen. Data for the mlh1 rad18 strain (AID 175); settings: S. cerevisiae mlh1 rad18 strain growth inhibition; at 50.0 µM; active compounds read high
How it was run: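 Compound-treated yeast growth, normalised to vehicle controls. Strain bears defined DNA repair mutations.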

Measured: growth inhibition

O=C1NC(=O)C2(CC3CCCCC3CC2c2ccccc2)N1 (stereo unspecified)
inactive: [1] 17.1% | [2] 13.3% | [3] 12.8% | [4] 3.1% | [5] 10.3% | [6] 10.9%

CC1(C)SCCNC1=O
inactive: [1] 3.35% | [2] 8.45% | [3] 8.8% | [4] 11.8% | [5] 15.8% | [6] 4.75%

Cn1c(=O)c2[nH]c(CCCCCc3nc4c([nH]3)c(=O)n(C)c(=O)n4C)nc2n(C)c1=O
inactive: [1] -9% | [2] 7.15% | [3] -27.3% | [4] -18.5% | [5] -16.4% | [6] -16.1%

Nc1ccccc1N=Cc1c(O)c2ccccc2oc1=O
inactive: [1] -8.55% | [2] -11% | [3] 2.7% | [4] 4.05% | [5] 4.25% | [6] 8.2%

NC(=O)CNC(=O)CN1C(=O)c2ccccc2C1=O
inactive: [1] 9.05% | [2] -14.6% | [3] -13.1% | [4] 8.65% | [5] 2.1% | [6] -4.2%

CCCCCCCCN(CCCCCCCC)CC(O)c1ccc2c(c1)Sc1ccccc1O2 (stereo unspecified)
active: [1] 96.7% | [2] 98.2% | [3] 97.5% | [4] 97.1% | [5] 97.1% | [6] 98%

Cc1ccccc1C1=CCCCCC1
inactive: [1] -5.15% | [2] -17.6% | [3] -2.8% | [4] 0.75% | [5] -7.65% | [6] -9.8%

C[n+]1ccc(/C=C/c2ccc(O)c3ncccc23)c2cccc(O)c21
inactive: [1] 38.5% | [2] 41.8% | [3] 37.9% | [4] 7.75% | [5] 5.4% | [6] 44.9%

CCC(C)(S)CN (stereo unspecified)
inactive: [1] -1.55% | [2] -2.55% | [3] -7.35% | [4] -37.5% | [5] -11.4% | [6] -1.55%

CCCCCCOC(=O)c1ccccn1
inactive: [1] -5.85% | [2] 1.7% | [3] 0.15% | [4] -91.6% | [5] 17.6% | [6] -26.6%

O=c1[nH]cnc2c1ncn2CCCCO
inactive: [1] -0.15% | [2] -5.25% | [3] 1.6% | [4] 2.7% | [5] -0.05% | [6] 10.4%

CCOC(=O)C(NC(=O)Nc1ccccc1F)(OC)C(F)(F)F (stereo unspecified)
inactive: [1] -23.1% | [2] -38.3% | [3] -75.4% | [4] -4.3% | [5] -28% | [6] -59.6%

NC(=O)C(Br)Cc1cccc(Cl)c1 (stereo unspecified)
inactive: [1] 29.6% | [2] 11.2% | [3] 13.4% | [4] 2.05% | [5] 17.9% | [6] 14.4%

Nc1nc2nc(-c3ccccc3)[nH]c2c(=O)[nH]1
inactive: [1] -3.7% | [2] 6.75% | [3] -0.15% | [4] -52.2% | [5] -15.1% | [6] -12.4%

O=c1cc(Nc2ccc(Cl)cc2)[nH]c(=O)[nH]1
inactive: [1] -1.45% | [2] -5.45% | [3] -5.55% | [4] -61.9% | [5] 6.2% | [6] -7.65%

O=C1CCCC1CC(CN1CCOCC1)Sc1nnnn1-c1ccccc1 (stereo unspecified)
inactive: [1] 6.55% | [2] -3.5% | [3] 17.1% | [4] -16.6% | [5] 25.2% | [6] -45.8%

O=S1(=O)CC(c2ccccc2)(c2ccccc2)Nc2ccccc21
inactive: [1] -6.55% | [2] -14.8% | [3] 0.45% | [4] -5.65% | [5] -11.3% | [6] -18.1%

CSc1nc2c([nH]1)c(=O)n(C)c(=O)n2C
inactive: [1] 8.8% | [2] 21.4% | [3] 8.4% | [4] -1.8% | [5] 16.8% | [6] 7.1%

CC(O)C(NC(=O)C(CCCN)NC(=O)C(CC(O)CN=C(N)N)NC(=O)C(N)CCCN=C(N)N)C(=O)NC(CCCN)C(=O)NC(CC(O)CN=C(N)N)C(=O)NC(Cc1ccc(O)cc1)C(=O)O (stereo unspecified) (H-R[X12][Orn]T[Orn][X12]Y-OH; configuration not given here)
inactive: [1] -0.15% | [2] -19.4% | [3] -4.1% | [4] 15.1% | [5] -15.2% | [6] 2.45%

CNc1nc2c(s1)c1c(O)c3c(O)c(C)c4c(c32)C(=O)C(C)(O/C=C/C(OC)C(C)C(OC(C)=O)C(C)C(O)C(C)C(O)C(C)/C=C/C=C(/C)C(=O)N1)O4 (stereo unspecified)
inactive: [1] 14.1% | [2] 13.8% | [3] 9.1% | [4] 9.7% | [5] 21.2% | [6] 20.5%

CC(=O)OCC1OC(n2nnc3c(=O)n(C)c(=O)[nH]c32)C(OC(C)=O)C(OC(C)=O)C1OC(C)=O (stereo unspecified)
inactive: [1] 9.45% | [2] 16.1% | [3] 13.8% | [4] 4% | [5] 8.9% | [6] 29.4%

O=C(Nc1cccc(Cl)c1)C(Br)C(Br)c1ccccc1 (stereo unspecified)
active: [1] 97.8% | [2] 99.2% | [3] 99.3% | [4] 99.2% | [5] 98.5% | [6] 98.7%

CC(NC(=O)NCCCl)C1CC1 (stereo unspecified)
inactive: [1] -2.1% | [2] 0% | [3] -4.75% | [4] -11.8% | [5] -14.4% | [6] -0.8%

O=C(Nc1ccccc1)C(=O)Nc1ccccc1
inactive: [1] 5.4% | [2] -18.1% | [3] -8.05% | [4] -12.7% | [5] -10.9% | [6] -4.25%

CNc1nc(Cl)nc2c1nc(SC)n2-c1ccccc1
inactive: [1] 7.15% | [2] -17.8% | [3] 4.2% | [4] -13.2% | [5] 18.2% | [6] 17.4%

CSCCC(NCc1c(O)ccc2ccc(=O)oc12)C(=O)O (stereo unspecified)
inactive: [1] -35.6% | [2] -9.1% | [3] -27.9% | [4] 7.45% | [5] 0.95% | [6] -38%

CC(=O)Nc1ccc2c(c1)C(=O)c1ccc(S(C)(=O)=O)cc1-2
inactive: [1] 14.8% | [2] -1.15% | [3] -0.95% | [4] 3.5% | [5] -0.85% | [6] -3.35%

CC(=O)CC(=O)NC(C)(C)C
inactive: [1] 16.6% | [2] -33% | [3] -16.4% | [4] -13.2% | [5] 2.85% | [6] 7.7%

NC(=O)SCC(=O)Nc1ccccc1O
inactive: [1] 14.6% | [2] -27.4% | [3] 2.25% | [4] 0.05% | [5] 0.85% | [6] -9.5%

COc1ccc(/C=C2\N=C(c3cc(OC)c(OC)c(OC)c3)OC2=O)cc1Br
inactive: [1] -6.95% | [2] -6.7% | [3] 21.6% | [4] -0.4% | [5] 6.2% | [6] 2.1%

CCN(CC)C(=O)c1cccc(C(=O)N(CC)CC)n1
inactive: [1] 11.1% | [2] 3.6% | [3] 10.2% | [4] 39.4% | [5] 21.4% | [6] 24.7%

COC(=O)C(=O)C(C(C)=O)C(=O)C(=O)Nc1ccc(C)cc1C (stereo unspecified)
inactive: [1] 19.1% | [2] 14.1% | [3] 1.95% | [4] 15.2% | [5] 26.1% | [6] 17.9%

CSc1nc(N)n2nc(C)cc2n1
inactive: [1] -9.3% | [2] -13.7% | [3] 10.2% | [4] 6.9% | [5] 33.3% | [6] -3.8%

c1ccc(N=NC(N=Nc2ccccc2)=P(c2ccccc2)(c2ccccc2)c2ccccc2)cc1
active: [2] 98.7%
inactive: [1] 56.4% | [3] 53% | [4] 64.6% | [5] 46.7% | [6] 61.9%

O=S(=O)(c1ccccc1)N1CCC1c1ccccc1 (stereo unspecified)
inactive: [1] -11.3% | [2] -3.9% | [3] -8.8% | [4] 21.9% | [5] 9.3% | [6] 0.8%

N#C/C(=C\c1c[nH]c2ccccc12)c1ccc([N+](=O)[O-])cc1
inactive: [1] -13.9% | [2] -10% | [3] 5.45% | [4] 3.45% | [5] -5.2% | [6] -4.1%

CN(C)C(=S)Oc1cc(Cl)c(Cl)cc1Cl
active: [1] 86.1% | [2] 95.6% | [3] 91.3% | [4] 81.8% | [5] 91.3% | [6] 96%

O=C1NCCCC1CCO (stereo unspecified)
inactive: [1] -8.35% | [2] -3.65% | [3] -7.95% | [4] -3.65% | [5] 5.5% | [6] -3.85%

CC1=NC=C(O)c2ccccc2O1
inactive: [1] 24.4% | [2] 12.4% | [3] 26.8% | [4] 15.6% | [5] 14.9% | [6] 21.4%

CC(C)(C)C(N)=O
inactive: [1] 2.4% | [2] -1.25% | [3] 4.35% | [4] -3.9% | [5] -7.25% | [6] -1.25%

O=[N+]([O-])c1ccc2nc[nH]c2c1
inactive: [1] 48.8% | [2] 4.9% | [3] -6.4% | [4] 25.5% | [5] -0.2% | [6] 43.1%
